These results are taken from publication PMC7862700, “An all-to-all approach to the identification of sequence-specific readers for epigenetic DNA modifications on cytosine”.

Common to all, as to assay: DAPPL (digital affinity profiling via proximity ligation, sequencing); 10 mM Tris-HCl pH 7.5, 50 mM NaCl, 1 mM DTT, 4% glycerol, room temperature, 30 min; GST-TFs on glutathione beads, 16-mer random dsDNA library, 0.1% formaldehyde crosslink after washing; high values mean tight binding
The target in one assay is T1, FEV (Homo sapiens, UniProt Q99581 1-238).
T1 sequence: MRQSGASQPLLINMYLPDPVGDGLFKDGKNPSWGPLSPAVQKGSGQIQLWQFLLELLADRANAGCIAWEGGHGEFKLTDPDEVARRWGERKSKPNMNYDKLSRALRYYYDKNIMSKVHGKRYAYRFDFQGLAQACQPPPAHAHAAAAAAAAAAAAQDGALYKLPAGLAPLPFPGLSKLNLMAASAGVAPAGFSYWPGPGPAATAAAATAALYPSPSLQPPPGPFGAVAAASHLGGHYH
The note with it: protein: recombinant; tags: N-terminal GST; dsDNA, one strand shown. Summed up:
(§1)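 A tag-only sample was pooled with DNA-barcoded human transcription factors that had been expressed in yeast as GST fusions and captured on glutathione beads. The pools were incubated for 30 min at room temperature with 200 nmole of a random double-stranded 16-mer DNA library in Tris/NaCl/DTT/glycerol buffer, then washed, crosslinked with 0.1% formaldehyde, proximity-ligated (BsaI/T4 ligase, 1 h, 37 °C), PCR-amplified and sequenced on an Illumina NextSeq500. Binding signal is each hexamer's read frequency for a factor divided by its frequency for the tag-only sample.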

In a further assay the target is ETV5 (Homo sapiens, UniProt P41161 1-510). Conditions: protein: recombinant; tags: N-terminal GST; dsDNA, one strand shown. Summed up: as §1
Sequence of ETV5 (P41161 whole entry): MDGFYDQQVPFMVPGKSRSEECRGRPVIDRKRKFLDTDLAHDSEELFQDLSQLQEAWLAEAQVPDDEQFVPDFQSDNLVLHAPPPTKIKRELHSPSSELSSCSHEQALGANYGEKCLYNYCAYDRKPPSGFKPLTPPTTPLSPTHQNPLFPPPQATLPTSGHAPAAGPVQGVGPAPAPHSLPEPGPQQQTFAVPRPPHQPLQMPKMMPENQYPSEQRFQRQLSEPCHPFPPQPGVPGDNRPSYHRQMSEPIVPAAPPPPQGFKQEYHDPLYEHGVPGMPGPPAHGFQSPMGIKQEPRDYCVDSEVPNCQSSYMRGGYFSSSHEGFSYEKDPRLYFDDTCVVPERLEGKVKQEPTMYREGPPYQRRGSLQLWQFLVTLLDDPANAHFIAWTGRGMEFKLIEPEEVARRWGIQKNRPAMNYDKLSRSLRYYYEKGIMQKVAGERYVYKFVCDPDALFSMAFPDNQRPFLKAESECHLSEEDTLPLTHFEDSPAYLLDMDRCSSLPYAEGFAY
In a further assay the target is HSF1 (Homo sapiens, UniProt Q00613 1-529). The note with it: protein: recombinant; tags: N-terminal GST; chain copies: 3; dsDNA, one strand shown. Summed up: as §1
Sequence of HSF1 (Q00613 whole entry): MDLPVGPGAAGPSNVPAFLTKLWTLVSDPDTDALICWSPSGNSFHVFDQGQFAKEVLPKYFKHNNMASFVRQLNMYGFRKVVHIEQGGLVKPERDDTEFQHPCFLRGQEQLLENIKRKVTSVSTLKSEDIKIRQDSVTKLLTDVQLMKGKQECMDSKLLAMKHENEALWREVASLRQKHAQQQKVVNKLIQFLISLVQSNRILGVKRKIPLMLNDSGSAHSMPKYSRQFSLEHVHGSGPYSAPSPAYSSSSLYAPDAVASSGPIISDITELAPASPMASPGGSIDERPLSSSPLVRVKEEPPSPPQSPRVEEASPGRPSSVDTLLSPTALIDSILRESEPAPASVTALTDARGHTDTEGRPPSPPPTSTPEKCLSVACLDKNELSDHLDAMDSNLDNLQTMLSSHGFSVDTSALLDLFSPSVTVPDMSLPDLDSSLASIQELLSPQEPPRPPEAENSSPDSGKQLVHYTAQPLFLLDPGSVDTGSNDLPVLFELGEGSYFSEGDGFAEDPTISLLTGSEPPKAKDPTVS
The target in a further assay is T2, SPIC (Homo sapiens, UniProt Q8N5J4 1-248).
T2 sequence: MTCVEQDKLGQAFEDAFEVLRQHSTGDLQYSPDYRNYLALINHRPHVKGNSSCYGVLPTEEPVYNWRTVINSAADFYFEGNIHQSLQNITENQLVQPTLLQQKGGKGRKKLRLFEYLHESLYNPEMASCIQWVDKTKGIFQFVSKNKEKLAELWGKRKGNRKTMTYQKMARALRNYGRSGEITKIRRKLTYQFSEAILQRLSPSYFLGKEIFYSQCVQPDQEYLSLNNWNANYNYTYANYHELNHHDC
The note with it: protein: recombinant; tags: N-terminal GST; dsDNA, one strand shown. Summed up:
as §1

Another assay deals with ELF4 (Homo sapiens, UniProt Q99607 1-663). The note with it: protein: recombinant; tags: N-terminal GST; dsDNA, one strand shown. Summed up: as §1
Sequence of ELF4 (Q99607 whole entry): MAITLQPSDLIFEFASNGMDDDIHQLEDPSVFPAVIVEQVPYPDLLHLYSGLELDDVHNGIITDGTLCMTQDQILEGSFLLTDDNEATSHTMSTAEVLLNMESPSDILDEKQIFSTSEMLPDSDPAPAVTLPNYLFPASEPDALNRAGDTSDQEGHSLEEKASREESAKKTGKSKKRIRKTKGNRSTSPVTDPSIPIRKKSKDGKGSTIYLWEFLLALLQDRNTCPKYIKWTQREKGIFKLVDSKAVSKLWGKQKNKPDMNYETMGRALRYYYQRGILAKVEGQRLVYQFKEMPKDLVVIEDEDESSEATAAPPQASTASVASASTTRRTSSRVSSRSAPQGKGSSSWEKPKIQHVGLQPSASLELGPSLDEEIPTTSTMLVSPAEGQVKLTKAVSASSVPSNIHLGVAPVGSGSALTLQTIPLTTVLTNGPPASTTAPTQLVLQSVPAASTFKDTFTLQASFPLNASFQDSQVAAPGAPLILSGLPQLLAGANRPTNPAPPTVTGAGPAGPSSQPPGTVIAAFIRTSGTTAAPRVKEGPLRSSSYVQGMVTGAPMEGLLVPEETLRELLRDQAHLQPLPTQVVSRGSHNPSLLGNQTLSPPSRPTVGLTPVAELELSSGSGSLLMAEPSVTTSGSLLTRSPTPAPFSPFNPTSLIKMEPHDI
In a further assay the target is T3, ELK4 (Homo sapiens, UniProt P28324-2 1-405).
T3 sequence: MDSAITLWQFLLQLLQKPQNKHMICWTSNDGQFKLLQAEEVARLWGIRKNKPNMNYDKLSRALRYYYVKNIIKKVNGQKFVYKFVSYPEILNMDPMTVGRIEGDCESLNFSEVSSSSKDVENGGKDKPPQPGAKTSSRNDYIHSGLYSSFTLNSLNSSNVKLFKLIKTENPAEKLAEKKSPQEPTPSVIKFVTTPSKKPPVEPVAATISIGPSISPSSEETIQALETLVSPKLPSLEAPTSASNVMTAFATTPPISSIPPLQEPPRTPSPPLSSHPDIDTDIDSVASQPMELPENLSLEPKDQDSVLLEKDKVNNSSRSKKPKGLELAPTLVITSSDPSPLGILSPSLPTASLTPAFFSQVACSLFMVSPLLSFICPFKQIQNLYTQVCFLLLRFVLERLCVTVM
The note with it: protein: recombinant; tags: N-terminal GST; dsDNA, one strand shown. Summed up:
as §1

The target of another assay is T4, ETV2 (Homo sapiens, UniProt O00321 1-342).
T4 sequence: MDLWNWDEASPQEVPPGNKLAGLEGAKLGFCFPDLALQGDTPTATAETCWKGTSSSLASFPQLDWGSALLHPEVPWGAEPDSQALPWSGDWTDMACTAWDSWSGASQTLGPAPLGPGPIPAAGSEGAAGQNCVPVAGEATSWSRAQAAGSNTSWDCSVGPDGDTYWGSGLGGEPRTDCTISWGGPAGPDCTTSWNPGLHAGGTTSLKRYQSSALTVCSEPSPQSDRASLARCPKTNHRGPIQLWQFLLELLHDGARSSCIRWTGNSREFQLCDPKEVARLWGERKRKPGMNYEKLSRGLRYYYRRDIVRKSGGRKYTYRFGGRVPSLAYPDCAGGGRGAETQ
Conditions: protein: recombinant; tags: N-terminal GST; dsDNA, one strand shown. Summed up: as §1

For the next assay, the target named is T5, ELF3 (Homo sapiens, UniProt P78545 1-371).
T5 sequence: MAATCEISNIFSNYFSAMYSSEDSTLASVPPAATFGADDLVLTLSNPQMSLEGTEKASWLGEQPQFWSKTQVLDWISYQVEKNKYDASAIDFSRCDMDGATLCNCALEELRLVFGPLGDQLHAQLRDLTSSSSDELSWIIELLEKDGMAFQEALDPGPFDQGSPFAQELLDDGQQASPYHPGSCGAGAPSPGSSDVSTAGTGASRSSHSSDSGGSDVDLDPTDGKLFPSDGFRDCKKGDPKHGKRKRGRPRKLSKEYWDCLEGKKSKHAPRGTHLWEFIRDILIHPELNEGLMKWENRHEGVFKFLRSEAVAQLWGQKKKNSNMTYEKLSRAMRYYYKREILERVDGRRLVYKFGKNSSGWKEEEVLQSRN
Conditions: protein: recombinant; tags: N-terminal GST; dsDNA, one strand shown. Summed up: as §1

For another assay, the target named is CRX (Homo sapiens, UniProt O43186 1-299). The note with it: protein: recombinant; tags: N-terminal GST; dsDNA, one strand shown. Summed up:
as §1

Another assay addresses ETV1 (Homo sapiens, UniProt P50549 1-477). Conditions: protein: recombinant; tags: N-terminal GST; dsDNA, one strand shown. Summed up:
as §1

For another assay, the target named is T6, ERF (Homo sapiens, UniProt P50548 1-548).
T6 sequence: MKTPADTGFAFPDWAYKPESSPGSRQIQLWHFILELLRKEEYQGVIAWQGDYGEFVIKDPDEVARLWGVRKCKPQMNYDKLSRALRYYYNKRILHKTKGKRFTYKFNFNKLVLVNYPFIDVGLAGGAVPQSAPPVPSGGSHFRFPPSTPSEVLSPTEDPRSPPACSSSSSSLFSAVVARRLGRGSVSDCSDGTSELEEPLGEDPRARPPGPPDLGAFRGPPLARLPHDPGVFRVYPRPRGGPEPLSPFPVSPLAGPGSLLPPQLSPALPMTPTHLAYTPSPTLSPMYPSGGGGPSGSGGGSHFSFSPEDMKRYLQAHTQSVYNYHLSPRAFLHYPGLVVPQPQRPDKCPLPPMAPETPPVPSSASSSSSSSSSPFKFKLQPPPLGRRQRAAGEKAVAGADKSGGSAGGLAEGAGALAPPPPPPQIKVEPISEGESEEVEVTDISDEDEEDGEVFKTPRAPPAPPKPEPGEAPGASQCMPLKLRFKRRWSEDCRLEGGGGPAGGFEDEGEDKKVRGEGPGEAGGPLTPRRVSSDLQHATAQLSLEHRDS
Conditions: protein: recombinant; tags: N-terminal GST; dsDNA, one strand shown. Summed up: as §1

In another assay the target is T7, ETV3L (Homo sapiens, UniProt Q6ZN32 1-361).
T7 sequence: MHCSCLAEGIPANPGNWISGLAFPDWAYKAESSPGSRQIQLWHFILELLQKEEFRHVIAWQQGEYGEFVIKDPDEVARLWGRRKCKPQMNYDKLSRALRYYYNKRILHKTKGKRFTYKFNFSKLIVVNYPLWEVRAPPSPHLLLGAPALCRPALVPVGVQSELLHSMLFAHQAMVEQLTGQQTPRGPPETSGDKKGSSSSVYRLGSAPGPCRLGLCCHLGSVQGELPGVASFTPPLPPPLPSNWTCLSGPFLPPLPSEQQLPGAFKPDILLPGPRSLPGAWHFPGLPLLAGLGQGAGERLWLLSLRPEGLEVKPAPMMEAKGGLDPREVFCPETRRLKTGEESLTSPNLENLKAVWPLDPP
Conditions: protein: recombinant; tags: N-terminal GST; dsDNA, one strand shown. Summed up:
as §1

In the next assay the target is T8, ETS2 (Homo sapiens, UniProt P15036 1-469).
T8 sequence: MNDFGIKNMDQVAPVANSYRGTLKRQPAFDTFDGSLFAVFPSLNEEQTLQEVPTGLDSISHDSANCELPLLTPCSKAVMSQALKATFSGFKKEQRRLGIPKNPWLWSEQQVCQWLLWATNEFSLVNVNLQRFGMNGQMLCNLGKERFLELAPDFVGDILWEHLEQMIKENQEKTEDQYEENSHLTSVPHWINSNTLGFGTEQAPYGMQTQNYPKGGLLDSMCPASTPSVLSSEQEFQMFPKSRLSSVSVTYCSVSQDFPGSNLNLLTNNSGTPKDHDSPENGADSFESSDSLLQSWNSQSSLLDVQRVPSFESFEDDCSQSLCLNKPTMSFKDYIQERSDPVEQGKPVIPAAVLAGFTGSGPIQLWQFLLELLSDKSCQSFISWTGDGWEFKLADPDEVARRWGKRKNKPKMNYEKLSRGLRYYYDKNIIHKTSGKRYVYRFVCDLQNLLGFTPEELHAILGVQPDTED
Conditions: protein: recombinant; tags: N-terminal GST; dsDNA, one strand shown. Summed up:
as §1

In the next assay the target is T9, SPDEF (Homo sapiens, UniProt O95238 1-335).
T9 sequence: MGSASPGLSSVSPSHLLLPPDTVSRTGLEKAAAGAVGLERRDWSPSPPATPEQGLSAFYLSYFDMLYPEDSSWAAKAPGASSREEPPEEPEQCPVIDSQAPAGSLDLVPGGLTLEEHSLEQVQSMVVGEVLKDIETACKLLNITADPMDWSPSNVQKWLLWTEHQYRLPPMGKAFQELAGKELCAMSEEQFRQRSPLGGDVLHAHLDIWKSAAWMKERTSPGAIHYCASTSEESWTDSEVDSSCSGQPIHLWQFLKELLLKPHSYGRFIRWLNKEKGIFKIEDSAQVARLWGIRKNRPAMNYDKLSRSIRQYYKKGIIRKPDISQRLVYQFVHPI
Conditions: protein: recombinant; tags: N-terminal GST; dsDNA, one strand shown. Summed up: as §1

The next assay deals with T10, ETV7 (Homo sapiens, UniProt Q9Y603 1-341).
T10 sequence: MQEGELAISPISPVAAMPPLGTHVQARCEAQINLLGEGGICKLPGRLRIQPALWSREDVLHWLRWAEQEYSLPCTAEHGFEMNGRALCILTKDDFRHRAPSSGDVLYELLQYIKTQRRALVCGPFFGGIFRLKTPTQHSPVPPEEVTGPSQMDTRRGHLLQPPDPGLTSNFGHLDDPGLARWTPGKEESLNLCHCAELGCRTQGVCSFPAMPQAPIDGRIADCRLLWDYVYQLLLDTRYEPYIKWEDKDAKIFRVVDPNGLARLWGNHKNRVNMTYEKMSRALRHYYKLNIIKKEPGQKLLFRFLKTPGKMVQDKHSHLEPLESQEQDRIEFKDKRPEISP
Conditions: protein: recombinant; tags: N-terminal GST; dsDNA, one strand shown. Summed up:
as §1

For another assay, the target named is T11, ELF5 (Homo sapiens, UniProt Q9UKW6-2 1-255).
T11 sequence: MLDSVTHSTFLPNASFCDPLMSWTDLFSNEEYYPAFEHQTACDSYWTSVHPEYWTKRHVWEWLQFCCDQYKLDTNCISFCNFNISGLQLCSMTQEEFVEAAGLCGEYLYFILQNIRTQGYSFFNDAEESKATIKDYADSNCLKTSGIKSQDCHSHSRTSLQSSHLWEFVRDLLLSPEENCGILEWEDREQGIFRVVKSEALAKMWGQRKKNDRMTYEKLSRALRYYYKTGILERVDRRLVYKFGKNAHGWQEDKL
The note with it: protein: recombinant; tags: N-terminal GST; dsDNA, one strand shown. Summed up: as §1

Another assay deals with T12, ETV3 (Homo sapiens, UniProt P41162-2 1-143).
T12 sequence: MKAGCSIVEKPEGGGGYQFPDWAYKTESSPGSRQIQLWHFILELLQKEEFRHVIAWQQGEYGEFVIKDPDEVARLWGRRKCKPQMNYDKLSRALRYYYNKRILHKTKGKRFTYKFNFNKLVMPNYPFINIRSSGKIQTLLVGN
Conditions: protein: recombinant; tags: N-terminal GST; dsDNA, one strand shown. Summed up: as §1

In another assay the target is ETV6 (Homo sapiens, UniProt P41212 1-452). Conditions: protein: recombinant; tags: N-terminal GST; dsDNA, one strand shown. Summed up:
as §1

Sequence of CRX (O43186 whole entry): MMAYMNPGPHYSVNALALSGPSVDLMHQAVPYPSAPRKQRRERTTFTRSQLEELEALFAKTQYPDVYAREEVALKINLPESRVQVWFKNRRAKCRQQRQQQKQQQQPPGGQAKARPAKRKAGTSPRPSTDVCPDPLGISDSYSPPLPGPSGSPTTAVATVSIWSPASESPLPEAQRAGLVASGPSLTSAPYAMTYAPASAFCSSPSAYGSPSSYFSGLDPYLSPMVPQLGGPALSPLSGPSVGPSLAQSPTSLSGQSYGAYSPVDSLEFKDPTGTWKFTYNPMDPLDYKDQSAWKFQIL
Sequence of ETV6 (P41212 whole entry): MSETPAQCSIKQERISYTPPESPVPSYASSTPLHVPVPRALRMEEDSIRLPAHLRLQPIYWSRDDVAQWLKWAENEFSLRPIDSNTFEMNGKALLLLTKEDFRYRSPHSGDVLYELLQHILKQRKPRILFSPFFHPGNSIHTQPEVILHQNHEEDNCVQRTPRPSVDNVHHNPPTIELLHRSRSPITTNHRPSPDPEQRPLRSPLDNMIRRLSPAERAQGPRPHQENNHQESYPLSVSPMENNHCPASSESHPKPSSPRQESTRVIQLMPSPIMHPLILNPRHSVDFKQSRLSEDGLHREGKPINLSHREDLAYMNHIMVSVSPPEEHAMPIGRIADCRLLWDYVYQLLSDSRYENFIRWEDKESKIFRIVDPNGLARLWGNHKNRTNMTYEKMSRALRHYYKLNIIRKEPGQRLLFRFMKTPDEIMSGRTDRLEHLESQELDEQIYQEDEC
Sequence of ETV1 (P50549 whole entry): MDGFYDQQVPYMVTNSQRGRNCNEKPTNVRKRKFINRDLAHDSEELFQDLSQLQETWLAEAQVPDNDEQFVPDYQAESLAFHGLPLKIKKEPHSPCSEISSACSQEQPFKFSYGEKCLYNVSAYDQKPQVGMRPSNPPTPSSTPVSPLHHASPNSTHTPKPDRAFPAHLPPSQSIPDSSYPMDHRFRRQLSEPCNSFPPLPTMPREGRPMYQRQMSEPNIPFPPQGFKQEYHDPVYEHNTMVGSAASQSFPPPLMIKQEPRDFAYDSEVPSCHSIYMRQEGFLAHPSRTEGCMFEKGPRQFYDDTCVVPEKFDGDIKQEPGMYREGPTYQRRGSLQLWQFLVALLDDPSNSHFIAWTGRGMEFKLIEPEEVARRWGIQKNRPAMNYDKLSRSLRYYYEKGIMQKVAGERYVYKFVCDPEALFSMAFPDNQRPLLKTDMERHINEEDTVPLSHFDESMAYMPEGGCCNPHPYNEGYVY

For the sequence TGAATT, the binding signal in the assay with FEV was 1.18 fold enrichment (6-mer frequency, TF over GST control); with ETV5, 1.15 fold enrichment (6-mer frequency, TF over GST control); with HSF1, 1.23 fold enrichment (6-mer frequency, TF over GST control); with SPIC it was 1.34 fold enrichment (6-mer frequency, TF over GST control); with ELF4 it was 1.16 fold enrichment (6-mer frequency, TF over GST control); with ELK4, 1.01 fold enrichment (6-mer frequency, TF over GST control). Further, the binding signal is 1.19 fold enrichment (6-mer frequency, TF over GST control) in the assay with ETV2; 1.12 fold enrichment (6-mer frequency, TF over GST control) in the assay with ELF3; 1.38 fold enrichment (6-mer frequency, TF over GST control) in the assay with CRX; 1.23 fold enrichment (6-mer frequency, TF over GST control) with ETV1; 1.14 fold enrichment (6-mer frequency, TF over GST control) in the assay with ERF; 1.17 fold enrichment (6-mer frequency, TF over GST control) with ETV3L. The binding signal in the assay with ETS2 is 1.16 fold enrichment (6-mer frequency, TF over GST control); with SPDEF, 1.11 fold enrichment (6-mer frequency, TF over GST control); with ETV7, 1.21 fold enrichment (6-mer frequency, TF over GST control); with ELF5 it was 1.13 fold enrichment (6-mer frequency, TF over GST control); with ETV3, 1.16 fold enrichment (6-mer frequency, TF over GST control); with ETV6 it was 1.03 fold enrichment (6-mer frequency, TF over GST control).
